Measurements published in PubChem BioAssay (NCATS).
Inconclusive results are not listed. Calls of active or inactive are those of the source. Unless noted, calls come from the whole dose curve; as a rule, active = well fitted curve in the direction sought with a large enough effect; inconclusive = small, poorly fitted or top-dose-only effect, or another doubt; inactive = no such curve, though single readings can be large; an effect the other way counts as inactive or inconclusive.

Tests used:
[1] = Validation screen for small molecules that induce DNA re-replication in MCF 10A normal breast cells (AID 463097); settings: MCF 10A cells, DNA re-replication phenotype imaging; series mostly up to 46.1 µM; note: nearly all actives have a fitted effect of over 60% in size
Method in brief: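 Read-out is Hoechst total nuclear intensity by fluorescence scanning imager, flagging increased high-DNA-content nuclei. Compounds were incubated with MCF 10A cells for 48 hr (37 C, 5% CO2) before 40 min staining.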

[2] = Quantitative high throughput screen for delayed death inhibitors of the malarial parasite plastid, 96 hour incubation (AID 488745); settings: Plasmodium falciparum growth; series mostly up to 28.7 µM; note: nearly all actives have a fitted effect of over 70% in size
Method in brief: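 Two-generation (96 h) exposure of luciferase-reporter P. falciparum in erythrocytes, 2% hematocrit, 0.1% parasitemia final, 37 C, 5% CO2, RPMI 1640 with 0.5% Albumax. Growth inhibition scored by reduced luminescence.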

[3] = High Content Imaging Cell-Based qHTS for Inhibitors of the mTORC1 Signaling Pathway in MEF Cells (AID 2667); settings: series mostly up to 38.3 µM;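 note: Tsc2-/- p53-/- MEFs stably re-expressing wild-type Tsc2 exposed 24 h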
Method in brief: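 Tsc2-/-, p53-/- MEFs stably re-expressing WT Tsc2, grown in DMEM + 10% FBS, were treated with compounds for 24 hrs at 37 degree Celsius, fixed, and stained with Alexa-488 phospho-rpS6 Ser235/236 antibody plus Hoechst; results given as % positive cells.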

[4] = Cytometry Cell-Based qHTS for Inhibitors of the mTORC1 Signaling Pathway in MEF cells (AID 2668); settings: mTORC1 pathway readout; series mostly up to 38.3 µM;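 note: Tsc2-/- p53-/- mouse embryonic fibroblasts stably re-expressing wild-type Tsc2; percent cells positive for phospho-rpS6 Ser235/236 relative to propidium iodide stain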
Method in brief: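 Phospho-rpS6 (Ser235/236) immunofluorescence over PI signal, scored as % positive cells using thresholds from 7.5 nM rapamycin and DMSO wells, after 24 h compound exposure of WT-Tsc2-rescued Tsc2-/-, p53-/- MEFs. PI cell count recorded for viability.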

[5] = target: Ubiquitin carboxyl-terminal hydrolase 2 (Homo sapiens) (UniProt O75604); assay: qHTS Validation Assay for Inhibitors of Ubiquitin-specific Protease USP2a Using CHOP2 as the Reporter (AID 463106); settings: USP2a cleavage of CHOP2 reporter, enzymatic; series mostly up to 38.3 µM
Method in brief: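 Readout was coupled fluorescence (Ex 485/Em 531 nm), read 60 min after adding 25 nM final Ub-CHOP2 and 25 nM reporter substrate. Beforehand, 10 nM final USP2 core had 30 min at RT with compound in pH 8.0 buffer. Curves were fitted after normalization to NEM and flagged for artifacts using time-zero reads.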

[6] = target: DNA polymerase III PolC-type (Bacillus subtilis (strain 168)) (UniProt P13267); assay: qHTS Validation Assay for the Inhibitors of DNA Replication in Gram-Positive Bacteria (AID 485295); settings: Gram-positive bacterial DNA replication assay; series mostly up to 57.1 µM;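 note: reconstituted holoenzyme with PolC plus beta clamp SSB and primase; PicoGreen fluorescence of double-stranded DNA made on primed circular M13 template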
Method in brief: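 Double-stranded DNA product detected by PicoGreen fluorescence after EDTA quench. Compound incubated with B. subtilis holoenzyme (PolC, beta subunit, SSB, primase) before substrate addition; primed replication of M13Gori with dNTPs and NTPs at room temperature; DMSO defines 0% inhibition.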

[7] = target: Tumor susceptibility gene 101 protein (Homo sapiens) (UniProt Q99816); assay: qHTS Validation Assay for Iinhibitors of HIV-1 Budding by Blocking the Interaction of PTAP/TSG101 (AID 485342; calls by dose curve); settings: TSG101-PTAP binding, fluorescence polarization, 4-point titration; series mostly up to 115 µM
Method in brief: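 Fluorescence polarization of 50 nM FITC-PTAP peptide bound to 10 uM Tsg101 binding domain was read after 20 min room-temperature incubation with compounds, in 10 mM HEPES pH 7.5, 0.15 M NaCl, 0.01% Tween 20.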

[8] = target: Beta-2 adrenergic receptor (Homo sapiens) (UniProt P07550); assay: qHTS validation assay of beta-arrestin-biased ligands of beta2-adrenergic receptor (AID 485366); settings: cell-based beta-arrestin recruitment to ADRB2, qHTS; series mostly up to 46.1 µM
Method in brief: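 Agonist activity is measured as luciferase luminescence downstream of beta-arrestin recruitment to recombinant beta2-AR in Tango cells. Exposure lasts 18 hr at 37 degrees C, and curves are categorized by r2, response size and activity.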

[9] = qHTS Validation Assay to Find Inhibitors of Chronic Active B-Cell Receptor Signaling (AID 485345; active = well fitted curve in the direction sought with a large enough effect in the main read-out, with a control signal flat, not every such curve was filed as active); settings: ABC-DLBCL cells, chronic BCR signaling reporter, CBG luciferase; series mostly up to 46.1 µM
Method in brief: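 Read-out: ratio of filter-corrected green (IkappaBalpha fusion) to red (native) luciferase signal in doxycycline-induced TMD8 cells after 4 h at 37C. Titration spanned 46 uM–3 nM; Data were normalised to basal cells and 10 uM MG-132 wells.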

[10] = target: ATP-dependent 6-phosphofructokinase (Trypanosoma brucei brucei) (UniProt O15648); assay: qHTS Validation Assay to Find Inhibitors of T. brucei phosphofructokinase (AID 485368); settings: T. brucei PFK enzyme assay, qHTS 7-point titration; series mostly up to 57.5 µM
From the text: NIH Molecular Libraries Probe Production Network [MLPCN]
NIH Chemical Genomics Center [NCGC]
PI Name: Malcolm Walkinshaw, University of Edinburgh
Various species of the protozoan family Trypanosomatidae are responsible for a range of serious human diseases in tropical and subtropical areas of the world. […] Many of the disorders caused by trypanosomatids are fatal if left untreated, but most currently used drugs are inefficient and toxic. […]
The goal of this screen is to find small-molecule inhibitors of T. brucei PFK using a biochemical assay that measures PFK activity as a function of ADP production. A luminescence-based assay for T. brucei PFK activity has been developed which uses luciferase to detect production of ADP. […] To directly measure the ADP product of the PFK reaction, we used the ADP-Glo detection kit (Promega), which utilizes two separate reactions to 1) deplete all remaining uncatalyzed ATP and 2) convert all remaining ADP to ATP, which is then detected through a traditional luciferase-coupled reaction. […]
Substrate buffer was dispensed into white, solid 1536-well plates at 3uL/well in 0.1M triethanolamine (TEA) buffer, pH 8.0, containing final concentrations of 5 mM MgCl2, 0.01% Tween20, 0.5 mM fructose-6-phosphate (F6P) and 0.1mM ATP. […] The plates were measured on a ViewLux plate reader for luminescent signal using a clear filter with a one second exposure. […]

Measured: outcome

Sequence of Tumor susceptibility gene 101 protein (Homo sapiens) (Q99816 whole entry, looked up, the tested form may be a part): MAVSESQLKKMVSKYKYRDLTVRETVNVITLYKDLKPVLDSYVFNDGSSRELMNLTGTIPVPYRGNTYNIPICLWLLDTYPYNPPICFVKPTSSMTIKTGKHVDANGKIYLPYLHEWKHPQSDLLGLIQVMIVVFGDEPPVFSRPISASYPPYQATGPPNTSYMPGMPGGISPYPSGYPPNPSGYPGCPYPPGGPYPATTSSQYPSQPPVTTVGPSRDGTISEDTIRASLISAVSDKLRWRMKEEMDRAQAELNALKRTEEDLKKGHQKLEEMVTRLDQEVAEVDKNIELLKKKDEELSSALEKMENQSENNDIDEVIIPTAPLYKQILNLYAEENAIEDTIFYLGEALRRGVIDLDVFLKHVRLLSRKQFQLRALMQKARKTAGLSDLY
Sequence of Ubiquitin carboxyl-terminal hydrolase 2 (Homo sapiens) (O75604 whole entry, looked up): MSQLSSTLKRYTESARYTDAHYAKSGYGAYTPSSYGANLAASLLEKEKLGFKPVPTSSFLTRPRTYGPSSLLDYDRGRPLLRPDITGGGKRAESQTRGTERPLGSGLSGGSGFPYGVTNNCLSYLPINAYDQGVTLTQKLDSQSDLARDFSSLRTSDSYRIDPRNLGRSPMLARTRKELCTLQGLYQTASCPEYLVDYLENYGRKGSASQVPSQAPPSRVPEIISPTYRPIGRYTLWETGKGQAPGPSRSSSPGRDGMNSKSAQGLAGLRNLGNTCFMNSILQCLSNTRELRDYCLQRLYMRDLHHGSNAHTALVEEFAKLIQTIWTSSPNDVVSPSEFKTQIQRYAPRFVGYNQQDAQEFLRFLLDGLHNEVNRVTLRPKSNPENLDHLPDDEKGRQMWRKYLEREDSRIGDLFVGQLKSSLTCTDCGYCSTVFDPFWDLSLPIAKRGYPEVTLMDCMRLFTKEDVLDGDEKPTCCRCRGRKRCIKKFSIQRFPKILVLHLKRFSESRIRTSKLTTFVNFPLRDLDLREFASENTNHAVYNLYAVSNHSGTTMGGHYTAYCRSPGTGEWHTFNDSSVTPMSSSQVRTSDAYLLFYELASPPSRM
Sequence of Beta-2 adrenergic receptor (Homo sapiens) (P07550 whole entry, looked up): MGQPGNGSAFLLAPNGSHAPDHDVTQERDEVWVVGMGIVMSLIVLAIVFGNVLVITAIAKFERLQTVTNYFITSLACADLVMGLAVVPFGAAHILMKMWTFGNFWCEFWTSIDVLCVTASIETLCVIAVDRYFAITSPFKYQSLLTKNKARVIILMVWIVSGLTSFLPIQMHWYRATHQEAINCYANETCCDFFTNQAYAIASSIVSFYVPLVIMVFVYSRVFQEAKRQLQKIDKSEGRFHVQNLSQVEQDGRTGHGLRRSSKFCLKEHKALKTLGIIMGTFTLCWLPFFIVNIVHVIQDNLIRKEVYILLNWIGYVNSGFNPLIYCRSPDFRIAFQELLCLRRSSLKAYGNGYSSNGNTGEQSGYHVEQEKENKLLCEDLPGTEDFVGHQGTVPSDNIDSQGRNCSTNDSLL
Sequence of DNA polymerase III PolC-type (Bacillus subtilis (strain 168)) (P13267 whole entry, looked up): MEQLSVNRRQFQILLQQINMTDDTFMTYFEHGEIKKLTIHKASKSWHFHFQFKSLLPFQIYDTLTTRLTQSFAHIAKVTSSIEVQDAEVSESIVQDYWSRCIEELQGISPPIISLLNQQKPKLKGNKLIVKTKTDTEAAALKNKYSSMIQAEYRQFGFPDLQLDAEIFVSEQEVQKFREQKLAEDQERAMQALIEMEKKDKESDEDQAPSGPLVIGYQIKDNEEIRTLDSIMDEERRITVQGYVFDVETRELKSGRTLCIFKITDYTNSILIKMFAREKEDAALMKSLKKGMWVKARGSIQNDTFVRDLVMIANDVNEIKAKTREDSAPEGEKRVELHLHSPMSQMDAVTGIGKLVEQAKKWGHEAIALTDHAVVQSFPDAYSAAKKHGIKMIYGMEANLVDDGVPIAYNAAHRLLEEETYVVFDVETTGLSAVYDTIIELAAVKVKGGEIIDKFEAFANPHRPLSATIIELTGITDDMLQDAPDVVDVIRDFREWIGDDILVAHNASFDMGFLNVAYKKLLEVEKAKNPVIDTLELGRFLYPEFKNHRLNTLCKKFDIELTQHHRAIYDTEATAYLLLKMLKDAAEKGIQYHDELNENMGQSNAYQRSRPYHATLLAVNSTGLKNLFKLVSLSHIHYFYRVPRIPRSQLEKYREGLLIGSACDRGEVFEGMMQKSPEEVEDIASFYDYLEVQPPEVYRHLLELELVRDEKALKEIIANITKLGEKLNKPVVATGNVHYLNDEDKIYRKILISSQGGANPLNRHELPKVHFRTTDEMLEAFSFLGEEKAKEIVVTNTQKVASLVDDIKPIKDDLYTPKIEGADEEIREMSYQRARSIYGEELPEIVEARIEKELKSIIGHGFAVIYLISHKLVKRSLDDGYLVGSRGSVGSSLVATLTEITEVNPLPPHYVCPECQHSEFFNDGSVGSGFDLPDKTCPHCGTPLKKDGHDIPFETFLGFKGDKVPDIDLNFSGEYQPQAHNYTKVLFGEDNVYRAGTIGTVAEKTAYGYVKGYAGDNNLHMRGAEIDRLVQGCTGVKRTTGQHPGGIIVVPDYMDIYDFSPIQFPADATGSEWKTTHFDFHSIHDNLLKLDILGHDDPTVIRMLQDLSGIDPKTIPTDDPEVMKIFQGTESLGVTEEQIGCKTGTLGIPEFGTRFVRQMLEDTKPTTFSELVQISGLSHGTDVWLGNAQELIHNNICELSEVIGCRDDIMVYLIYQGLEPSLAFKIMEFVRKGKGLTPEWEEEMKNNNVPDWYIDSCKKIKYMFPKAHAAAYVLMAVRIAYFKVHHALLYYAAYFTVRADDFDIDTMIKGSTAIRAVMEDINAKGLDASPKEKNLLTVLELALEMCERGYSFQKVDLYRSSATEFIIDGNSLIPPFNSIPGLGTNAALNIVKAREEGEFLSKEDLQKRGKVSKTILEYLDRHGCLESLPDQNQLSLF
Sequence of ATP-dependent 6-phosphofructokinase (Trypanosoma brucei brucei) (O15648 whole entry, looked up): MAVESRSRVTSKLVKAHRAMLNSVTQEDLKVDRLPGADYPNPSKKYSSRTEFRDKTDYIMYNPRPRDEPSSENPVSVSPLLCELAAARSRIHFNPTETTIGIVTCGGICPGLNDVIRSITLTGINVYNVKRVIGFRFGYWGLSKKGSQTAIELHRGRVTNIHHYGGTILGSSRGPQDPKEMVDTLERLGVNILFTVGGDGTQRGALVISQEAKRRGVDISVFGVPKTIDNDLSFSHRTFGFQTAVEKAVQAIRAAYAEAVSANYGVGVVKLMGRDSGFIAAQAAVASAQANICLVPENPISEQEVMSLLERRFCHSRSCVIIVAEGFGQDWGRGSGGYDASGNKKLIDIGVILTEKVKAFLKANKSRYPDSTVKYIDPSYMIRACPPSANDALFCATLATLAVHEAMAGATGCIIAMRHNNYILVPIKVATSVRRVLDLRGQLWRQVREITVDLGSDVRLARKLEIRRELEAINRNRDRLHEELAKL

N=c1ccn2c(n1)O[C@H]1[C@@H](O)[C@@H](CO)O[C@H]12
inactive: [1] | [2]

COc1ccc2cc([S+]([O-])Cc3ncc(C)c(OC)c3C)nc2c1
inactive: [3] | [4] | [5] | [6] | [7] | [8]

O=c1[nH]c(=O)n([C@H]2C[C@@H](O)[C@@H](CO)O2)cc1C=CBr
not listed: [1] | [2]
inactive: all other assays above

CN[C@H](CC(C)C)C(=O)N[C@H]1C(=O)N[C@@H](CC(N)=O)C(=O)N[C@@H]2C(=O)N[C@H]3C(=O)N[C@H](C(=O)N[C@H](C(=O)O)c4cc(O)cc(O)c4-c4cc3ccc4O)[C@H](O)c3ccc(c(Cl)c3)Oc3cc2cc(c3O[C@@H]2O[C@H](CO)[C@@H](O)[C@H](O)[C@@H]2O[C@H]2C[C@](C)(N)[C@H](O)[C@H](C)O2)Oc2ccc(cc2Cl)[C@H]1O
not listed: [1] | [2] | [10]
inactive: all other assays above
